Screening data as filed in PubChem BioAssay.
PLK1 PBD block: qHTS for Inhibitors of PLK1-PDB (polo-like kinase 1 - polo-box domain): Primary Screen. Serine/threonine-protein kinase PLK1 (Homo sapiens), P53350. Plk1 PBD binding of FITC phosphopeptide, fluorescence polarization. Potency, µM, inactives show max response, negative = inhibition, hits mostly inhibitors. 360,000 compounds, 2.8% hits. AID 720504, 2013; note: series mostly up to about 57 µM; % is set by controls: 0 for no effect and ±100 for the full control effect; nearly all actives have a fitted effect of over 65% in size
HP1b chromo inh: HTS for Inhibitors of HP1-beta Chromodomain Interactions with Methylated Histone Tails | Chromobox protein homolog 1 (Homo sapiens), P83916 | AlphaScreen HP1-beta / biotin-H3K9me3 peptide binding | 390,000 compounds, 0.56% hits | Potency, µM (top dose mostly 114 µM), without a hit: at the top dose activity change, negative = inhibition, actives largely listed as inhibitors; note: nearly all actives have a fitted effect of over 70% in size
Target sequence (P83916 whole entry, looked up): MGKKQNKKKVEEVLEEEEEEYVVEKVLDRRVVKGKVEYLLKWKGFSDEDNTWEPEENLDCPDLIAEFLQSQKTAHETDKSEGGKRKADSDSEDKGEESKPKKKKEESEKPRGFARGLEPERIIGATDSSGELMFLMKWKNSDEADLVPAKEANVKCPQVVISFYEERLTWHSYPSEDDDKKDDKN
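Compound inhibition of the preformed complex between 50 nM HP1-beta and 50 nM biotinylated H3K9me3 peptide was read by AlphaScreen. Buffer was PBS pH 7.4 with 0.01% Tween-20. Incubations ran 30 min at room temperature, with 10 ug/mL donor/acceptor beads.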
BAZ2B block: qHTS Assay for Inhibitors of BAZ2B. Bromodomain adjacent to zinc finger domain protein 2B (Homo sapiens), Q9UIF8. AlphaScreen BAZ2B-H3K14Ac peptide displacement. Potency, µM (top dose mostly 114 µM), for the others: top-dose activity change, negative = inhibition, usual class: inhibitors. 360,000 compounds, 4.4% hits. AID 504333, 2011; note: % is set by controls: 0 for no effect and ±100 for the full control effect; nearly all actives have a fitted effect of over 60% in size
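AlphaScreen displacement of biotin-H3(5-23)K14Ac peptide (50 nM final) from BAZ2B (50 nM final) in PBS pH 7.4, 0.01% Tween-20; complex preformed 30 min RT, then compounds (top 110 uM) 30 min RT, beads 20 min dark.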
G9a inh: qHTS Assay for Inhibitors of Histone Lysine Methyltransferase G9a; Histone-lysine N-methyltransferase EHMT2 (Homo sapiens), Q96KQ7; G9a H3K9 monomethylation, AlphaScreen, 2 h; Potency, µM (series often up to 102 µM), for the others: top-dose activity, negative = inhibition, most hits filed as inhibitors; 350,000 compounds, 8.8% hits; note: % is set by controls: 0 for no effect and ±100 for the full control effect; nearly all actives have a fitted effect of over 75% in size
Target sequence (Q96KQ7 913-1193 limits assumed): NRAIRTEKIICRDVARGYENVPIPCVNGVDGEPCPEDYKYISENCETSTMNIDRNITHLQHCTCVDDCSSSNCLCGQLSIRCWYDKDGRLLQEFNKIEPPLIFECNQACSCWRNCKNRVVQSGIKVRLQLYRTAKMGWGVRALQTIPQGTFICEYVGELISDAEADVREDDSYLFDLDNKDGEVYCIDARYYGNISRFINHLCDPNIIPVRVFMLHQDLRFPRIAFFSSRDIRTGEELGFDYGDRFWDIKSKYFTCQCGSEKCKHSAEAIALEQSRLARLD
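Signal arises when biotinylated H3K9 peptide, once monomethylated, bridges streptavidin donor and antibody-captured acceptor beads. Enzyme at 20 nM was preincubated 15 min with test compounds; peptide 500 nM and SAM 20 uM then reacted for 2 h.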
12-LOX inh: Primary qHTS assay for inhibitors of human arachidonate 12S-lipoxygenase (ALOX12): Round 2; purified 12hLO, xylenol orange hydroperoxide absorbance; Potency, µM (series often up to 108 µM), without a hit: at the highest dose activity change, negative = inhibition, hits mostly inhibitors; Polyunsaturated fatty acid lipoxygenase ALOX12 (Homo sapiens), P18054; 580,000 compounds, 1.1% hits; note: % is set by controls: 0 for no effect and ±100 for the full control effect
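Purified human 12hLO at 150 nM in 25 mM Hepes, 0.01% Triton X-100, pH 7.0, preincubated 15 min at room temperature with compound. Reaction started with 40 uM arachidonic acid, 30 min at room temperature. Hydroperoxide measured by Fe-xylenol orange, 573/405 nm absorbance ratio.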
JMJD2A Tudor inh: qHTS Assay for Inhibitors of JMJD2A-Tudor Domain; AlphaScreen JMJD2A-Tudor / H3K4me3 peptide binding; Potency, µM (top dose mostly 114 µM), inactives show top-dose activity change, negative = inhibition, usual class: inhibitors; 390,000 compounds, 4.4% hits; note: % is set by controls: 0 for no effect and ±100 for the full control effect; nearly all actives have a fitted effect of over 50% in size
* marks the source's active call; other numbers are inactive results; i = inactive; ? = inconclusive; . = not tested or not shown; [ ] = dose if it differs, or a comment. Compounds with a hit are over-represented: about 9% of the library has one in this group of screens. Calls come from the whole dose curve; as a rule, active = well fitted curve in the direction sought with a large enough effect; inconclusive = small, poorly fitted or top-dose-only effect, or another doubt; inactive = no such curve, though single readings can be large; an effect the other way counts as inactive or inconclusive. Potency is the fitted concentration of half-maximal effect.

SMILES	PLK1 PBD block	HP1b chromo inh	BAZ2B block	G9a inh	12-LOX inh	JMJD2A Tudor inh
COc1ccc(C(=O)Nc2nc3nc(-c4ccccc4)cc(=O)n3[nH]2)cc1	0%	37%	12%	?	-2%	-13%
Cc1ccc(C(=O)NCCCc2ccccc2)c(Cl)c1	-4%	28%	4%	2%[0.501 µM]	-32%	-11%
OCCNc1nc(N2CCCCC2)nc2ccccc12	-12%	44%	12%	.	?	-8%
CCOC(=O)C1=C(C)N(CCCC(=O)O)C(=O)NC1c1ccc(Br)cc1 (configuration not stated)	.	.	.	.	-1%	.
Cc1ccc(S(=O)(=O)N2CCC(C(=O)NC3CCCC3)CC2)cc1Cl	-11%	18%	1%	-7%[59 µM]	18%	100µM*
Cn1c(=O)c2c(ncn2CC(=O)N2N=C(c3ccc(Cl)cc3)CC2c2ccco2)n(C)c1=O (configuration not stated)	.	.	.	.	-16%	.
Cc1ccc(NC(=O)c2cccc(S(=O)(=O)N3CCCC3)c2)nc1	-5%	21%	-18%	-4%	?	-6%
Cc1ccccc1CSc1nccn1-c1ccccc1	-13%	?	35µM*	.	?	?
COC(=O)c1ccc(NC(=O)C(=O)NCC2CCCO2)cc1 (configuration not stated)	30µM*	-9%	6%	21%[59 µM]	-7%	-14%
O=C(Nc1ccccc1F)c1ccccc1C(=O)Nc1ccccc1F	5%	44%	.	.	40%	6%
CN(C)Cc1nc2ccccc2c(=O)n1Cc1nc(-c2cccc([N+](=O)[O-])c2)cs1	?	?	-36%	?	3%	?
CN1Cc2sc(N)c(C#N)c2CC1(C)C	?	-4%	-38%	-5%[2.33 µM]	171%	-28%[11.4 µM]
Cc1ccc(Cn2c(=O)n(Cc3ccco3)c(=O)c3oc4ccccc4c32)cc1	.	36%	-16%	-18%[59 µM]	-10%	-14%
N#C/C(=N\Nc1cccc2ccccc12)c1nnc2n1CCCCC2	6%	21%	?	1.8µM*	?	-35%
Cc1ccc(O)c2ncccc12	.	.	.	30%[12.7 µM]	.	.
COc1cccc(CN2CCC(C(=O)Nc3ccc(-c4cccc(C)c4)cc3)CC2)c1O	-2%	-4%	?	20µM*	?	?
CCc1ccc(S(=O)(=O)N/N=C(/C)c2ccncc2)cc1	?	55%	-5%	40µM*	?	-15%
Cc1ccc(C)n1-c1c(C(=O)NCCCN2CCN(c3ccc(F)cc3)CC2)sc2ncccc12	.	-3%[57 µM]	?	-45%[59 µM]	-18%	50µM*
O=C(c1cnccn1)N1CCCC2(C1)Nc1cccnc1NC2=NCc1ccccc1 (configuration not stated)	.	.	.	.	32%	.
CCOc1ccc(S(=O)(=O)N2CCOCC2)cc1NC(=O)c1ccc(N2CCCC2=O)cc1	-5%	18%	-4%	32µM*	2%	-8%
Cc1cc(C)c(N2C(=O)C3C4CC(=O)C(c5ccccc54)C3C2=O)c(C)c1 (configuration not stated)	3%	30%	-17%	12%	2%	-8%
O=C1/C(=C\c2cccc([N+](=O)[O-])c2O)SC(=S)N1Cc1ccccc1	17µM*	?	2µM*	2µM*	?	8.9µM*
CCC(=O)N1CCc2cc(S(=O)(=O)CCC(=O)Nc3ccc(F)c(F)c3)ccc21	-29%	22%	56µM*	5%	-1%[57.4 µM]	-23%
Cc1cc(C(F)(F)F)n(-c2nc(C(=O)NN)cs2)n1	-7%	23%	-12%	-8%	14%	-4%
C(=NN1CCCCCC1)c1cccc2ccccc12	-8%	?	.	.	?	50µM*
SMILES	PLK1 PBD block	HP1b chromo inh	BAZ2B block	G9a inh	12-LOX inh	JMJD2A Tudor inh
O=C(CCN1CCc2ccccc2CC1)c1ccc2c(c1)OCCO2	13µM*	-11%	-2%	2.2µM*	-19%	?
c1ccc2c(c1)OCC(CCn1ccnc1-c1cc3n(n1)CCNC3)O2 (configuration not stated)	.	.	.	.	15%	.
CC(Sc1nnc(N)s1)C(=O)Nc1ccc2c(c1)OCO2 (configuration not stated)	-18%	34%	12%	45µM*	2%	-27%
O=C(COc1ccccc1)Nc1nc(-c2ccncc2)cs1	27µM*	-19%	-13%	8.9µM*	66%	-6%
O=C(C1CC(=O)N(c2ccccc2)C1)N1CCC(c2nc3ccccc3[nH]2)CC1 (configuration not stated)	-17%	28%	-2%	45µM*	-17%	-14%
COc1ccc(CCNC(=O)C(C)n2nc(C)c3c(C)n(-c4ccccc4)nc3c2=O)cc1OC (configuration not stated)	.	.	.	.	-4%	.
O=C(NCSc1ccccc1)c1ccccc1	24µM*	28%	0%	2%[2.33 µM]	-1%	-9%
O=C(Nc1nnc(-c2ccccc2)o1)C1CCCN1S(=O)(=O)c1cccs1 (configuration not stated)	6%	62%	50µM*	-27%	5%	?
O=C(CSc1nc2ccccc2n1S(=O)(=O)c1ccccc1)N1CCCC1	0%	25%	2%	50µM*	-20%	-2%
Cc1cccc(-c2noc(-c3ccccc3C(=O)NCc3ccco3)n2)c1	-18%	5%	50µM*	?	?	?
CCCCNC(=O)C(NC(=O)Cc1cc(C(F)(F)F)cc(C(F)(F)F)c1)C(=O)c1ccccc1 (configuration not stated)	-16%	.	.	.	-18%	.
